Assay results reported in PubChem BioAssay (EPA / NIEHS).
Calls of active or inactive are those of the source. How the source made its calls: active means hit-call score of the fitted dose curve at least 0.9, where 1 is the maximum; inactive means score below 0.9.

Experiment: ATG_AP_2_CIS: Attagene CIS-FACTORIAL HepG2 Assay for human Activator Protein 2 (AP-2) (AID 2282932)
Conditions: HepG2 AP-2 cis-reporter, Attagene transcription factor profiling; actives raise or lower the signal
Protocol: ATG_CIS is a cell-based, multiplexed-readout assay that uses HepG2, a human liver cell line, with measurements taken at 24 hours after chemical dosing in a 24-well plate.ATG_AP_2_CIS is one of 52 assay component(s) measured or calculated from the ATG_CIS assay. It is designed to make measurements of mRNA induction, a form of inducible reporter, as detected with fluorescence intensity signals by Reverse transcription polymerase chain reaction (RT-PCR) and Capillary electrophoresis technology.Data from the assay component ATG_AP_2_CIS was analyzed into 1 assay endpoint. This assay endpoint, ATG_AP_2_CIS, was analyzed with bidirectional fitting relative to DMSO as the negative control and baseline of activity. Using a type of inducible reporter, measures of mRNA for gain or loss-of-signal activity can be used to understand the reporter gene at the transcription factor-level as they relate to the gene TFAP2A and TFAP2B and TFAP2D. Furthermore, this assay endpoint can be referred to as a primary readout, because this assay has produced multiple assay endpoints where this one serves a reporter gene function. To generalize the intended target to other relatable targets, this assay endpoint is annotated to the dna binding intended target family, where the subfamily is basic helix-turn-helix leucine zipper.
Human liver HepG2 cells are transiently transfected with multiple reporter transcription units (MRTUs) in 6-well plates using FuGene 6 reagent (Roche; 3 ml FuGene/1 mg DNA). The MRTU constructs are regulated by a cis-regulating element (promoter). […] A major difference between the CIS and TRANS system is that in CIS activities of endogenous TFs are measured, whereas the TRANS assay evaluates changes in activities of exogenous, chimeric NR-Gal4 proteins. […] At the end of 24 hour incubation, total RNA was isolated using TriZol reagent (Invitrogen). The isolated RNA is then reverse-transcribed using oligo(dT) primer and Mo-MLV reverse transcriptase (Invitrogen) with DNAse I (Ambion) treatment for 30 min. The one-tenth of the produced cDNA was amplified by PCR using Taq DNA polymerase (Invitrogen) and two reporter sequence-specific primers. The PCR products were fluorescently labeled by primer extension with 6-arboxyfluorescein (6-FAM) 5'-labeled reporter sequence-specific primer (2 min at 95 C, 20 s at 68 C and 10 min at 72 C) and these products were digested with 5U of HpaI (New England Biolabs) for 2h at 37 C. The fragments were purified using Qiaquick PCR columns (Qiagen), analyzed on an ABI 3130xL genetic analyzer (Applied Biosystems) with peak positions identified by using a set of X-rhodamine (ROX)-labeled MapMarker1000 molecular weight standards (BioVentures). The raw capillary electrophoresis data was processed using Attagraph software (Attagene).

| Compound | outcome | AC50 |
| --- | --- | --- |
| CC(C)c1ccc(O)c(C(C)C)c1 | inactive |  |
| C/C=C/C=C/CCCCCCCO | inactive |  |
| Fc1ccc(Br)cc1 | inactive |  |
| CC(CC=O)CC(C)(C)C (stereo not given) | inactive |  |
| CCCCCCCCCCCCc1ccc(O)cc1 | inactive |  |
| CCCCCOC(=O)CCCCC | inactive |  |
| CC/C=C\CCOC(=O)c1ccccc1O | inactive |  |
| CCCCOCCOCCOC(C)=O | inactive |  |
| C=C[C@@]1(C)CC(=O)[C@]2(O)[C@@]3(C)[C@@H](O)CCC(C)(C)[C@@H]3[C@H](O)[C@H](OC(C)=O)[C@@]2(C)O1 | inactive |  |
| CC(=O)CC(=O)Nc1ccccc1C | inactive |  |
| CN(C)c1ccc2nc3ccc(=[N+](C)C)cc-3sc2c1 | inactive |  |
| N=C1C=CC(=C(c2ccc(N)cc2)c2ccc(N)cc2)C=C1 |  | 24.7 µM (active) |
| CCCCCCCCCC[N+](C)(CCCCCCCCCC)CCC[Si](OC)(OC)OC |  | 15.3 µM (active) |
| CC1C(C)(C)C2=C(C(=O)CCC2)C1(C)C (stereo not given) | inactive |  |
| CC(Cl)COP(=O)(OCC(C)Cl)OCC(C)Cl (stereo not given) | inactive |  |
| Nc1ccc(C(=O)O)cc1 | inactive |  |
| COc1nccnc1CC(C)C | inactive |  |
| CCCCCCCCC(CO)CCCCCC (stereo not given) | inactive |  |
| Cc1noc(NS(=O)(=O)c2ccc(N)cc2)c1C | inactive |  |
| CCOC(=O)OC(=O)OCC | inactive |  |

| Compound | outcome | AC50 |
| --- | --- | --- |
| O=C(O)CCCC(=O)O | inactive |  |
| CCOC(=O)C1=NOC(c2ccccc2)(c2ccccc2)C1 | inactive |  |
| CCC(C)(O)CCCC(C)C (stereo not given) | inactive |  |
| CCC(C)C(=O)OC (stereo not given) | inactive |  |
| Cc1c(Cl)cccc1Cl | inactive |  |
| CC1(C)C(=O)N(CO)C(=O)N1CO | inactive |  |
| COC(OC)(C(=O)c1ccccc1)c1ccccc1 | inactive |  |
| C[Si]1(C)O[Si](C)(C)O[Si](C)(C)O[Si](C)(C)O[Si](C)(C)O1 | inactive |  |
| COCC(=O)O | inactive |  |
| CC(C)(C)N | inactive |  |
| c1ccc2c(c1)[nH]c1ccccc12 | inactive |  |
| CCOC(=O)[C@H](O)[C@@H](O)C(=O)OCC | inactive |  |
| CC(C)COC(=O)CC(C(=O)OCC(C)C)S(=O)(=O)O (stereo not given) | inactive |  |
| CC1CCC(=O)C1=O (stereo not given) | inactive |  |
| Cc1ccc2c(c1)CCCN2 | inactive |  |
| CCOB(OCC)OCC | inactive |  |
| CC(C)(CO)COC(=O)C(C)(C)CO | inactive |  |
| CCCc1ccc(O)c(OC)c1 | inactive |  |
| CCOC(=O)CC(=O)c1ccccc1 | inactive |  |
| CCNc1nc(NC(C)(C)C)nc(OC)n1 | inactive |  |
